Laboratory results as given in paper PMC7862700, “An all-to-all approach to the identification of sequence-specific readers for epigenetic DNA modifications on cytosine”.

Tests used:
Assay in all cases: DAPPL (digital affinity profiling via proximity ligation, sequencing); 10 mM Tris-HCl pH 7.5, 50 mM NaCl, 1 mM DTT, 4% glycerol, room temperature, 30 min; GST-TFs on glutathione beads, 16-mer random dsDNA library, 0.1% formaldehyde crosslink after washing; high values mean tight binding
FEV = target: T1, FEV (Homo sapiens, UniProt Q99581 1-238); conditions: protein: recombinant; tags: N-terminal GST; dsDNA, one strand shown
T1 sequence: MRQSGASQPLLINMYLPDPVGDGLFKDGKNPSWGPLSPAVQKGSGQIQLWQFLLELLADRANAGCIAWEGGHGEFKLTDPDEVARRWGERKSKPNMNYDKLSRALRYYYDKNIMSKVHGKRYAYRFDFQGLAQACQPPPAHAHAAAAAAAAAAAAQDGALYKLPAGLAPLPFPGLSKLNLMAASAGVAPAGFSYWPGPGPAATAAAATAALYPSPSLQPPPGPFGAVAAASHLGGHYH
Method in brief: (§1)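 Each value of binding signal is a hexamer's read frequency for a factor divided by the same hexamer's frequency in the tag-only sample. Barcoded, bead-captured GST fusions of human transcription factors made in yeast were pooled with that sample and incubated with 200 nmole of a random double-stranded 16-mer DNA library in Tris/NaCl/DTT/glycerol buffer at room temperature for 30 min. Washing, 0.1% formaldehyde crosslinking, proximity ligation, PCR and Illumina NextSeq500 sequencing followed.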

ETV5 = ETV5 (Homo sapiens, UniProt P41161 1-510); conditions: protein: recombinant; tags: N-terminal GST; dsDNA, one strand shown
Sequence of ETV5 (P41161 whole entry): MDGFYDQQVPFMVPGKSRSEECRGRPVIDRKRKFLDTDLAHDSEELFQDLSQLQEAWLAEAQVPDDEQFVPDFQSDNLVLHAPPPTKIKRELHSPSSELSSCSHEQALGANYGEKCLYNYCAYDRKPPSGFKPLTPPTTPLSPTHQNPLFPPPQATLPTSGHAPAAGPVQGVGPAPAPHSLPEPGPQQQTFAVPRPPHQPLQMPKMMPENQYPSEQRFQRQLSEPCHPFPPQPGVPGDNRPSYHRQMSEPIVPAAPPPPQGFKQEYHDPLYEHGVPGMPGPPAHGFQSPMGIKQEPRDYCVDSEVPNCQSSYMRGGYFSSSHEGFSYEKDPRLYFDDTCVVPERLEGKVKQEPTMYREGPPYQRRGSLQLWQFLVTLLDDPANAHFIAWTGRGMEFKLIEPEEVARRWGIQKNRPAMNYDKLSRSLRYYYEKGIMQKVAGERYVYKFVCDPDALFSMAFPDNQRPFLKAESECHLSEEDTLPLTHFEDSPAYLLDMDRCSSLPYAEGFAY
Method in brief: as §1

HSF1 = HSF1 (Homo sapiens, UniProt Q00613 1-529); conditions: protein: recombinant; tags: N-terminal GST; chain copies: 3; dsDNA, one strand shown
Sequence of HSF1 (Q00613 whole entry): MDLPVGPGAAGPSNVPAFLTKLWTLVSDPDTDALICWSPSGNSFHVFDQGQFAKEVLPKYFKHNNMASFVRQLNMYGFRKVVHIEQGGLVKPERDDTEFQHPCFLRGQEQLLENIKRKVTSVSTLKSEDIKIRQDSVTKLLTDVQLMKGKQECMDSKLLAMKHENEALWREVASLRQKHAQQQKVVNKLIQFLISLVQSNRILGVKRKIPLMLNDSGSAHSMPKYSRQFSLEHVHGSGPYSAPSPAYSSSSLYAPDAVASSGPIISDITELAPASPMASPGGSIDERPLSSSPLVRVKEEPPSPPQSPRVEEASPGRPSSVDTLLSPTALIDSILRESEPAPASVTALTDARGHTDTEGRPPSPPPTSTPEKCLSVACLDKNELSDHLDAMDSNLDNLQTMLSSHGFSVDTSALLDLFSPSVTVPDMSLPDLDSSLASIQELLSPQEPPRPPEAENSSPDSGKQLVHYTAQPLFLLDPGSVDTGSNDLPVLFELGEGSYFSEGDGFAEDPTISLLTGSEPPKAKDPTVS
Method in brief: as §1

SPIC = target: T2, SPIC (Homo sapiens, UniProt Q8N5J4 1-248); conditions: protein: recombinant; tags: N-terminal GST; dsDNA, one strand shown
T2 sequence: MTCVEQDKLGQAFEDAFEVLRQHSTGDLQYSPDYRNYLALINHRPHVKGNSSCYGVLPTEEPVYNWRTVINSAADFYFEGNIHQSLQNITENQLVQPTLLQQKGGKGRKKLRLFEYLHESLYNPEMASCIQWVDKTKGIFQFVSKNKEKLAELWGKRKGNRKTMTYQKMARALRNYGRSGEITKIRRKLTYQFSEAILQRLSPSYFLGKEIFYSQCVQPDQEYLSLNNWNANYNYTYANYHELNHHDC
Method in brief: as §1

ELF4 = ELF4 (Homo sapiens, UniProt Q99607 1-663); conditions: protein: recombinant; tags: N-terminal GST; dsDNA, one strand shown
Sequence of ELF4 (Q99607 whole entry): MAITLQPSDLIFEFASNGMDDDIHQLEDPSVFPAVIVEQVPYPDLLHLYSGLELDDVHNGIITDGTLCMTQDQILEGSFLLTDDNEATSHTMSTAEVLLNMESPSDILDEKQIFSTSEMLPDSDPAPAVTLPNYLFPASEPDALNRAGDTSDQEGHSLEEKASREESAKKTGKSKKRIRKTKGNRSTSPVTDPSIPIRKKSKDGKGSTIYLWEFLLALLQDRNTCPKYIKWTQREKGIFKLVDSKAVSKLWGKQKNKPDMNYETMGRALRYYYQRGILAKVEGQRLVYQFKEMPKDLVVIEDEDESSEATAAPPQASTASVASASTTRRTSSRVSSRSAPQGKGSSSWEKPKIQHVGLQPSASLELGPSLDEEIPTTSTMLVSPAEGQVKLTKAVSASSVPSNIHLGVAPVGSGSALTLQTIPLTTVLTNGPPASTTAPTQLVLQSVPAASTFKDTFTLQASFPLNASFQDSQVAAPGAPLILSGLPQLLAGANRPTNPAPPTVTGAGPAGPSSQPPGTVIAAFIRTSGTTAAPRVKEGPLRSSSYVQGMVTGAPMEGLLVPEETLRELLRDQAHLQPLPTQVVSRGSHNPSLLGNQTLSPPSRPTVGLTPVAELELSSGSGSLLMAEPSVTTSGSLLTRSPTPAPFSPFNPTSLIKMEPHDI
Method in brief: as §1

ELK4 = target: T3, ELK4 (Homo sapiens, UniProt P28324-2 1-405); conditions: protein: recombinant; tags: N-terminal GST; dsDNA, one strand shown
T3 sequence: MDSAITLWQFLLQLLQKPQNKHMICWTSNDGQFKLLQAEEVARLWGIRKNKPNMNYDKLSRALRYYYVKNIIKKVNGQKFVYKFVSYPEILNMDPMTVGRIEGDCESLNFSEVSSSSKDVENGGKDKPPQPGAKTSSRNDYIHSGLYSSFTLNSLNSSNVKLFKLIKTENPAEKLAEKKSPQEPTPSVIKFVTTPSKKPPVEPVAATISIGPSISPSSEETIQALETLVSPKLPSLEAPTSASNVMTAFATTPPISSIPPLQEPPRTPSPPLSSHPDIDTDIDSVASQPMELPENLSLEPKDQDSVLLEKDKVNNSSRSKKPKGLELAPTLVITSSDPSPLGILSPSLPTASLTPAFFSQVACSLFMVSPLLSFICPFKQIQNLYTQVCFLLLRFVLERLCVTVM
Method in brief: as §1

ETV2 = target: T4, ETV2 (Homo sapiens, UniProt O00321 1-342); conditions: protein: recombinant; tags: N-terminal GST; dsDNA, one strand shown
T4 sequence: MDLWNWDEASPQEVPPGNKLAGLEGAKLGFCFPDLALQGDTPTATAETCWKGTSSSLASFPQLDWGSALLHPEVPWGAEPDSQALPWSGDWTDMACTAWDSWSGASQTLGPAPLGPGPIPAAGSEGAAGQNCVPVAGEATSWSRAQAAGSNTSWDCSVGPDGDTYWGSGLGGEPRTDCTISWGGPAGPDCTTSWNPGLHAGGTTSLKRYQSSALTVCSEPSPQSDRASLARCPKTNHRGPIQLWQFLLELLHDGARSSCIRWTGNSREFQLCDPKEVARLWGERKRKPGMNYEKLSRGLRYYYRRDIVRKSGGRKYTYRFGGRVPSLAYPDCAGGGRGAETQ
Method in brief: as §1

ELF3 = target: T5, ELF3 (Homo sapiens, UniProt P78545 1-371); conditions: protein: recombinant; tags: N-terminal GST; dsDNA, one strand shown
T5 sequence: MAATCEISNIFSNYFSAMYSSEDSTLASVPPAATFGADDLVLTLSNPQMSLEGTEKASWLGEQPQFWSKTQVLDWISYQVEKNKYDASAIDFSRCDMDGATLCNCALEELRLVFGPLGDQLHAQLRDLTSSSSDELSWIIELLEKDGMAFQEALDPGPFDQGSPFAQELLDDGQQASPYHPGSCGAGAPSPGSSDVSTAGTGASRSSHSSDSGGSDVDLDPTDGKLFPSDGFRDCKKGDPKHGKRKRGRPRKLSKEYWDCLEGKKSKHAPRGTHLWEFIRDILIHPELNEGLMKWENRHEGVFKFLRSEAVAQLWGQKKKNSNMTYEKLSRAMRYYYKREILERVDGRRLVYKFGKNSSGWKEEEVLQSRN
Method in brief: as §1

CRX = CRX (Homo sapiens, UniProt O43186 1-299); conditions: protein: recombinant; tags: N-terminal GST; dsDNA, one strand shown
Sequence of CRX (O43186 whole entry): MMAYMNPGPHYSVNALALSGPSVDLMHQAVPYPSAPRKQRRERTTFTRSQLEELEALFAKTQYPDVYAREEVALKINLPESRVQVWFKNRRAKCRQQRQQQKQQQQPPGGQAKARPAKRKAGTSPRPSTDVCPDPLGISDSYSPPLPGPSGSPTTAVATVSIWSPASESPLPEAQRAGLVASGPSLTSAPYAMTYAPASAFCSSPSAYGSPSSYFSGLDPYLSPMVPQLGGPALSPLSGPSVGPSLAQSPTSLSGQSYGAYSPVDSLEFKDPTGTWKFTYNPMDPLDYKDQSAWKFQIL
Method in brief: as §1

ETV1 = ETV1 (Homo sapiens, UniProt P50549 1-477); conditions: protein: recombinant; tags: N-terminal GST; dsDNA, one strand shown
Sequence of ETV1 (P50549 whole entry): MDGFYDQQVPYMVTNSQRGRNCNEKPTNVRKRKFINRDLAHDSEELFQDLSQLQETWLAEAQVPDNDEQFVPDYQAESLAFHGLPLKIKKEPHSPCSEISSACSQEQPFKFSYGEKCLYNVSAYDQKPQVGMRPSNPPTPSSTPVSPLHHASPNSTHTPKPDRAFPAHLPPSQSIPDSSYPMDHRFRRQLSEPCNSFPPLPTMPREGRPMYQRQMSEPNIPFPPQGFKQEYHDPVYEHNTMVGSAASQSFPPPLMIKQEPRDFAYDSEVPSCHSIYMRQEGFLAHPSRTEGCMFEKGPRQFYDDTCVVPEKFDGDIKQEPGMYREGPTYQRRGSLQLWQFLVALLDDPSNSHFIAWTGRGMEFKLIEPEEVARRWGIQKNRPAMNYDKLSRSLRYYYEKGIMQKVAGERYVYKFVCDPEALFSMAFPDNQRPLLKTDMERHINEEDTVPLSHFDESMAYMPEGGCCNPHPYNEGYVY
Method in brief: as §1

Sequence	binding signal (FEV)	binding signal (ETV5)	binding signal (HSF1)	binding signal (SPIC)	binding signal (ELF4)	binding signal (ELK4)	binding signal (ETV2)	binding signal (ELF3)	binding signal (CRX)	binding signal (ETV1)
GAAATA	1.54 fold enrichment (6-mer frequency, TF over GST control)	1.63 fold enrichment (6-mer frequency, TF over GST control)	1.21 fold enrichment (6-mer frequency, TF over GST control)	1.43 fold enrichment (6-mer frequency, TF over GST control)	1.35 fold enrichment (6-mer frequency, TF over GST control)	1.39 fold enrichment (6-mer frequency, TF over GST control)	1.42 fold enrichment (6-mer frequency, TF over GST control)	1.62 fold enrichment (6-mer frequency, TF over GST control)	1.11 fold enrichment (6-mer frequency, TF over GST control)	1.54 fold enrichment (6-mer frequency, TF over GST control)
TTAATG	1.12 fold enrichment (6-mer frequency, TF over GST control)	1.27 fold enrichment (6-mer frequency, TF over GST control)	1.89 fold enrichment (6-mer frequency, TF over GST control)	1.24 fold enrichment (6-mer frequency, TF over GST control)	1.26 fold enrichment (6-mer frequency, TF over GST control)	1.21 fold enrichment (6-mer frequency, TF over GST control)	1.31 fold enrichment (6-mer frequency, TF over GST control)	1.21 fold enrichment (6-mer frequency, TF over GST control)	2.75 fold enrichment (6-mer frequency, TF over GST control)	1.29 fold enrichment (6-mer frequency, TF over GST control)
AAATTG	1.22 fold enrichment (6-mer frequency, TF over GST control)	1.26 fold enrichment (6-mer frequency, TF over GST control)	1.16 fold enrichment (6-mer frequency, TF over GST control)	1.16 fold enrichment (6-mer frequency, TF over GST control)	1.27 fold enrichment (6-mer frequency, TF over GST control)	1.2 fold enrichment (6-mer frequency, TF over GST control)	1.21 fold enrichment (6-mer frequency, TF over GST control)	1.33 fold enrichment (6-mer frequency, TF over GST control)	1.05 fold enrichment (6-mer frequency, TF over GST control)	1.21 fold enrichment (6-mer frequency, TF over GST control)
CTTGCC	1.29 fold enrichment (6-mer frequency, TF over GST control)	1.17 fold enrichment (6-mer frequency, TF over GST control)	1.1 fold enrichment (6-mer frequency, TF over GST control)	1.66 fold enrichment (6-mer frequency, TF over GST control)	1.26 fold enrichment (6-mer frequency, TF over GST control)	1.17 fold enrichment (6-mer frequency, TF over GST control)	1.24 fold enrichment (6-mer frequency, TF over GST control)	1.43 fold enrichment (6-mer frequency, TF over GST control)	1.1 fold enrichment (6-mer frequency, TF over GST control)	1.25 fold enrichment (6-mer frequency, TF over GST control)
AATCCC	1.41 fold enrichment (6-mer frequency, TF over GST control)	1.3 fold enrichment (6-mer frequency, TF over GST control)	2.47 fold enrichment (6-mer frequency, TF over GST control)	1.2 fold enrichment (6-mer frequency, TF over GST control)	1.33 fold enrichment (6-mer frequency, TF over GST control)	1.28 fold enrichment (6-mer frequency, TF over GST control)	1.37 fold enrichment (6-mer frequency, TF over GST control)	1.35 fold enrichment (6-mer frequency, TF over GST control)	3.65 fold enrichment (6-mer frequency, TF over GST control)	1.42 fold enrichment (6-mer frequency, TF over GST control)
CCAATA	1.19 fold enrichment (6-mer frequency, TF over GST control)	1.29 fold enrichment (6-mer frequency, TF over GST control)	1.12 fold enrichment (6-mer frequency, TF over GST control)	1.18 fold enrichment (6-mer frequency, TF over GST control)	1.29 fold enrichment (6-mer frequency, TF over GST control)	1.23 fold enrichment (6-mer frequency, TF over GST control)	1.09 fold enrichment (6-mer frequency, TF over GST control)	1.25 fold enrichment (6-mer frequency, TF over GST control)	1.22 fold enrichment (6-mer frequency, TF over GST control)	1.21 fold enrichment (6-mer frequency, TF over GST control)
CCAATT	1.23 fold enrichment (6-mer frequency, TF over GST control)	1.26 fold enrichment (6-mer frequency, TF over GST control)	1.09 fold enrichment (6-mer frequency, TF over GST control)	1.31 fold enrichment (6-mer frequency, TF over GST control)	1.32 fold enrichment (6-mer frequency, TF over GST control)	1.09 fold enrichment (6-mer frequency, TF over GST control)	1.27 fold enrichment (6-mer frequency, TF over GST control)	1.39 fold enrichment (6-mer frequency, TF over GST control)	1.05 fold enrichment (6-mer frequency, TF over GST control)	1.26 fold enrichment (6-mer frequency, TF over GST control)
